Here are results for 13 compounds from PubChem BioAssay.

Several values for one entry are separate records, joined by “and”; a condition that tells them apart may be missing. Equal values may be shown once. Activity calls are given as the source filed them. Unless noted, no rule for the calls is given here.

Experiment [1] relates to XIP peptide (Xip251-270) binding. Nature of the experiment: XIP fragment 251-270 binding compounds – biochemical, small-molecule microarray, fluorescence 635/667 nm, 0.1 µg/mL protein, primary screen (AID 1182). As to conditions: fluorescent protein binding, 635 nm, higher = more signal, called active from +8 up or from −8 down.
The subject of experiment [2] is XIP peptide (Xip251-270). Nature of the experiment: compounds binding XIP fragment 251-270 – biochemical, small-molecule microarray, fluorescence 635/667 nm, 0.5 µg/mL protein, primary screen (AID 1183). As to conditions: fluorescence 635 nm, higher = more signal.
The nature of experiment [3]: blood-stage malaria parasite viability loss – strain 3D7, DAPI fluorescence, 100 nL, primary screen (AID 1184).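 Also: parasites grown inside human red blood cells in medium with human serum.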 The settings on record: P. falciparum 3D7 growth, 3 d, higher = more signal.
In experiment [4] the target is Homeobox protein Hox-A13 (Mus musculus) (UniProt Q62424). In words: disruptors of Hoxa13 oligonucleotide interaction – biochemical, fluorescence polarization, labeled oligonucleotide, primary screen (AID 1185). As to conditions: Hoxa13:DNA binding, 15 min, higher = more signal, called active from +8 up or from −8 down. A general note: Fluorescence polarisation rises when a labelled molecule tumbles more slowly, as on binding a larger partner.

A short description of experiment [5]: blockers of DNA damage checkpoint Chk1 activation – imaging, HeLa, hydroxyurea, phospho-Chk1 antibody, percent positive cells, primary screen (AID 1186). As to conditions: hydroxyurea-induced phospho-Chk1 immunofluorescence imaging, higher = more signal.
Experiment [6] is described as follows: blockers of DNA damage checkpoint Chk1 activation – imaging, HeLa, hydroxyurea, phospho-Chk1 nuclear intensity, primary screen (AID 1187). The settings on record: hydroxyurea-induced phospho-Chk1 immunofluorescence imaging, higher = more signal.

Homeobox protein Hox-A13 (Mus musculus), sequence (Q62424 whole entry, looked up): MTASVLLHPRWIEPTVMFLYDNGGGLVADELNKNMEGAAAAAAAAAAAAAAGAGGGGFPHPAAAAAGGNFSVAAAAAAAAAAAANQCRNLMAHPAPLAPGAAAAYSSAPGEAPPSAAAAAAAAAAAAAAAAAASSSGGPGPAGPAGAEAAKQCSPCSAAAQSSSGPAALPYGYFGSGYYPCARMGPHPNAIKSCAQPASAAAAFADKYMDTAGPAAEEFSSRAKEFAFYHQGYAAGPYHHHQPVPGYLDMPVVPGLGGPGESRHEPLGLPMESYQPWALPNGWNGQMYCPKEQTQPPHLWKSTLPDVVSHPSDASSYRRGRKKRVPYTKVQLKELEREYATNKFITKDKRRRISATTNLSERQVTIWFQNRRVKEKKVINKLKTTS

For the compound `CCOC(=O)NN=C1C[C@@H](O)[C@@H](O)[C@@H]2[C@@H]3C(=O)N(Cc4ccccc4)C(=O)[C@@H]3CC[C@@H]12`, the composite z-score is -0.479 (inactive) in experiment [1] and 0.0853 in experiment [2]. For the same compound, the z-score is -0.647 in experiment [3] and -0.411 (inactive) in experiment [4].

As to `C[C@@H](ON=C1[C@H]2CCn3c(=O)n(-c4ccccc4)c(=O)n3[C@H]2[C@H](O)[C@@H]2O[C@H]12)c1cn([C@H](CO)Cc2ccccc2)nn1`, the composite z-score in experiment [1] was 0.764 (inactive); in experiment [2], 0.297. Further, the z-score in experiment [3] is -0.516; in experiment [4], -2.41 (inactive).

On to `C=CCN(C(=O)C(c1cccs1)N(CCOCCO)C(=O)/C=C\C(=O)O)C(C)(C)C` (centres undefined), for which the composite z-score was -0.344 (inactive) and 0.0156 (inactive) in experiment [1]; -0.281 and -0.228 in experiment [2]. Also, the z-score is 0.0905 and 0.921 in experiment [3]; 0.175 (inactive) and -0.386 (inactive) in experiment [4]; 0.0502 (inactive) and -0.289 (inactive) in experiment [5]; -0.124 (inactive) and 0.0803 (inactive) in experiment [6].

For `C=CCN(C(=O)C(c1cccs1)N(C(=O)/C=C\C(=O)O)c1c(Cl)cccc1CO)c1ccc(OC)cc1` (centres undefined), the composite z-score in experiment [1] is 0.861 (inactive) and 0.113 (inactive); in experiment [2] it was -0.457 and -1.04. The z-score is 0.734 and 1.62 in experiment [3]; 0.171 (inactive) and -1.67 (inactive) in experiment [4]; -0.0464 (inactive) and 0.245 (inactive) in experiment [5]; 0.0355 (inactive) and 0.636 (inactive) in experiment [6].

In the case of `CC(C)[Si]1(C(C)C)OCc2cc(C3CC3)nc(CCc3ccccc3)c21`, the composite z-score in experiment [1] was 1.11 (inactive) and 0.0908 (inactive); in experiment [2] it was -0.663 and -0.481. Moreover, the z-score in experiment [3] is -0.541 and 0.653; in experiment [4] it was -0.448 (inactive) and 0.438 (inactive); in experiment [5] it was 0.0389 (inactive) and 0.993 (inactive); in experiment [6], 0.579 (inactive) and 0.548 (inactive).

As for `C=CC[C@@H](O)c1ccc(O)c(F)c1`, the composite z-score is -0.316 (inactive) and -0.555 (inactive) in experiment [1]; 0.849 and -1.57 in experiment [2]. For the same compound, the z-score in experiment [3] is 0.408 and -0.881; in experiment [4], -2.13 (inactive) and -0.155 (inactive); in experiment [5], -0.0057 (inactive) and -0.138 (inactive); in experiment [6] it was -0.268 (inactive) and -0.321 (inactive).

As for `C=CCN(CCCCC)C(=O)C1N(CCCCCCO)C(=O)C2C(C(=O)O)C3C=CC21O3` (centres undefined), the composite z-score in experiment [1] was 0.0579 (inactive) and 0.042 (inactive); in experiment [2], 0.69 and 0.714. The z-score is 2.33 and 1.76 in experiment [3]; -1.18 (inactive) and -1.07 (inactive) in experiment [4]; 0.99 (inactive) and 1.26 (inactive) in experiment [5]; 0.616 (inactive) and 0.8 (inactive) in experiment [6].

On to `CCCCN1CC=CC23O[C@@H]4C=CCCOC(=O)C4[C@H]2C(=O)N(C(C)CO)[C@@H]3C1=O` (some centres undefined), for which the composite z-score in experiment [1] was -0.0981 (inactive) and -0.455 (inactive); in experiment [2], -0.41 and -0.585. Further, the z-score was 0.0728 and -0.271 in experiment [3]; -5.84 (inactive) and -4.77 (inactive) in experiment [4]; 0.34 (inactive) and -0.204 (inactive) in experiment [5]; 0.293 (inactive) and -0.258 (inactive) in experiment [6].

Consider `COC(=O)[C@@]1(Cc2ccccc2)[C@H]2c3cc(C(=O)N(C)C)n(Cc4ccc(C)c(F)c4F)c3C[C@H]2CN1C(=O)c1ccccc1`, for which the composite z-score in experiment [1] was -0.103 (inactive) and -0.157 (inactive); in experiment [2], 0.639 and 0.462. Besides, the z-score in experiment [3] was -1.74 and -1.65; in experiment [4], -4.22 (inactive) and -3.34 (inactive); in experiment [5], -0.387 (inactive) and 0.293 (inactive); in experiment [6] it was -0.653 (inactive) and 0.169 (inactive).

Regarding `CC(C)[Si]1(C(C)C)OCc2cc(CCCc3cc4c(c(CCc5ccccc5)n3)[Si](C(C)C)(C(C)C)OC4)nc(CCc3ccccc3)c21`, the composite z-score in experiment [1] was -0.189 (inactive) and -0.0317 (inactive); in experiment [2], -1.31 and -0.189. Besides, the z-score in experiment [3] is 0.0742 and 1.55; in experiment [4], -1.38 (inactive) and -0.138 (inactive); in experiment [5] it was -0.72 (inactive) and 0.618 (inactive); in experiment [6] it was -0.625 (inactive) and -0.0158 (inactive).

On to `CCOC(=O)[C@@H]1CC2O[C@]23C[C@@H]1C(=O)N1CCC[C@@H]1[C@H]3O[Si](C)(C)C(C)(C)C` (some centres undefined), for which the composite z-score was -0.86 (inactive) and -0.342 (inactive) in experiment [1]; -0.791 and 0.0241 in experiment [2]. Further, the z-score in experiment [3] is -0.662 and 1.63; in experiment [4] it was -4.09 (inactive) and -1.56 (inactive); in experiment [5], 0.271 (inactive) and 0.387 (inactive); in experiment [6] it was 0.288 (inactive) and 0.549 (inactive).

As to `C=CCN(Cc1ccccc1)C(=O)C1N(C(C)(C)CO)C(=O)C2C(C(=O)O)C3C=CC21O3` (centres undefined), the composite z-score was 0.102 (inactive) and -0.207 (inactive) in experiment [1]; 0.234 and -0.526 in experiment [2]. For the same compound, the z-score in experiment [3] is 0.379 and -0.247; in experiment [4] it was -0.255 (inactive) and -0.187 (inactive); in experiment [5], -0.401 (inactive) and -0.113 (inactive); in experiment [6] it was -0.326 (inactive) and -0.297 (inactive).

On to `C=CCN(Cc1ccccc1)C(=O)C1N(c2ccc(CCO)cc2)C(=O)C2C(C(=O)O)C3C=CC21O3` (centres undefined), for which the composite z-score is 0.224 (inactive) and -0.96 (inactive) in experiment [1]; -0.726 and 0.918 in experiment [2]. The z-score is -1.34 and -0.544 in experiment [3]; -0.61 (inactive) and -2.5 (inactive) in experiment [4]; 0.127 (inactive) and -0.193 (inactive) in experiment [5]; -0.0077 (inactive) and -0.58 (inactive) in experiment [6].
